This passage reports induction results from PubChem BioAssay AID940 (Emory University Molecular Libraries Screening Center, 2007).

Each structure is given as a SMILES string. The campaign covered roughly 260,000 compounds. About 2,200 (0.85%) were called active. Only a selection was taken, and actives are over-represented in it overall. A number with no mark means an inactive call.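 The calls were made as follows: active = compounds whose cAMP rise, as percent of the full-agonist control response, exceeds 60; inactive = the rest.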

Chain of Prostaglandin E2 receptor EP2 subtype (Homo sapiens) (P43116 whole entry, looked up): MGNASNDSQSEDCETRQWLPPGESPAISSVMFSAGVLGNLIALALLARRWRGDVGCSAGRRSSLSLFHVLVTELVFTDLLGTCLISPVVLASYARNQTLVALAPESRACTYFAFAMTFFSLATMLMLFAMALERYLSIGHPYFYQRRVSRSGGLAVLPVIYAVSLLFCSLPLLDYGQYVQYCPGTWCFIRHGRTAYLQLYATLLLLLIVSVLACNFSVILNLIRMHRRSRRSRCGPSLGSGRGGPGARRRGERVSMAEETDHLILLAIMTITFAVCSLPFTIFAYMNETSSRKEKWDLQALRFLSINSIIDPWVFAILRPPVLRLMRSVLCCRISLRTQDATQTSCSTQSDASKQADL

This assay concerns the target Prostaglandin E2 receptor EP2 subtype (Homo sapiens) (UniProt P43116). The assay is described as follows: modulation of human EP2 prostaglandin signaling – cell-based, HTRF cAMP, PGE2 stimulation, primary screen (AID 940).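 Also: rat C6 glioma line stably carrying human EP2 under a CMV promoter; the protocol text gives 20 µM as final concentration; 100% = response of wells given 1 µM PGE2.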 To be noted: EP2-expressing cells, cAMP HTRF FRET, PGE2 co-stimulation; at 25 µM; stronger effect = higher value. A general note: In TR-FRET formats the signal depends on donor and acceptor labels being close together.
As for `Cc1ccc2[nH]c(=O)c(C(c3nnnn3Cc3ccc(F)cc3)N3CCCC3)cc2c1` (configuration not stated), the induction is -4.96%. With `Cc1ccc(NC(=O)CSc2nnnn2-c2ccc3c(c2)OCO3)cc1`, the induction was -41.6%. For `CCOC(=O)c1c(-c2cccc(C)c2)csc1NC(=O)c1c(-c2ccccc2)noc1C` the value was 34.1%.

Regarding `COc1cc(C)c(-c2csc(NC(=O)C3(C)CCCO3)n2)cc1C` (configuration not stated), the induction was -62.2%. The figure for `COc1ccccc1NC(=S)N1CCN(C(c2ccccc2)c2ccccc2)CC1` is 61.4% (active); for `Cc1cc(C)nc(N2CCC(C(=O)NCC(N)=O)CC2)n1` it is -4.46%.

Consider `Cc1ccc(OCCCn2c(=O)oc3ccccc32)cc1`, for which the induction was -12.8%. In the case of `CSc1ncnc2sc(C)c(C)c12`, the induction was 68.5% (active).

Turning to `COc1cc(OC)c(NC(=O)c2ccc(Br)o2)cc1Cl`, the induction was -17.9%. The figure for `O=c1oc2ccccc2cc1-c1csc(Nc2cccc(O)c2)n1` is -123%; for `CCOC(=O)C1=C(C)NC(=O)NC1c1ccccc1` (configuration not stated) it is 19%; for `COc1cc(C2C(C#N)=C(N)Oc3c2c(C)nn3-c2ccccc2)ccc1OCC#N` (configuration not stated) it is -22.9%. For `Cc1ccc(NC(=O)CSc2nccc(=O)[nH]2)c(C)c1` the value was -21.1%; for `Clc1ccc(C=Nc2ccc3c(c2)Cc2ccccc2-3)c(Cl)c1`, 6.77%. The figure for `CC(C)Cc1nc(N2CCOCC2)c(C#N)c2c1CCC2` is 64% (active); for `CC[N+](C)(CC[N+](C)(C)C)Cc1cc2ccccc2o1` (configuration not stated) it is -3.15%; for `Cc1ccc2[nH]c(=O)c(CN(CCc3ccccc3)Cc3nnnn3C3CCCCC3)cc2c1` it is 71.2% (active).

Turning to `CCN1CCN(C(=O)[C@H]2C[C@@H](c3ccc(OC)c(OC)c3)NS(=O)(=O)N2C)CC1`, the induction is -8.26%.

Take `C=CCn1c(=O)c(C(=O)Nc2cccc(C)n2)c(O)c2ccccc21`: the induction is 2.07%. The figure for `NC(=S)N/N=C/c1coc2cc(Cl)ccc2c1=O` is 5.33%; for `O=C(CCSc1nc(-c2ccco2)cc(C(F)(F)F)n1)NC1CCCCC1` it is -7.93%; for `Cc1nn(CC#N)c(=O)n1N(C)c1ncc(C(F)(F)F)cc1Cl` it is 2.11%.

In the case of `COc1ccc(Cc2n[nH]c(=S)n2C)cc1`, the induction is 25.4%. For the compound `Cc1ccc(CN(Cc2cc3cc4c(cc3[nH]c2=O)OCCO4)Cc2nnnn2C2CCCC2)cc1`, the induction is 2.08%. For `O=C(Nc1cc(Cl)cc(Cl)c1)C1CCN(C(=O)c2cccs2)CC1`, the induction was -118%.

Take `COCCNC(=O)Cn1nc2c(C)cc3cc(C)cc(C)c3n2c1=O`: the induction was -32.1%.

For `C=CCNC(=O)CN1CCC(c2ccccc2F)CC1`, the induction was -47.4%.
